Out of some 2,300 compounds screened, about 1,700 (74%) were called active. The rule behind the calls is not given here. The set was probably picked from earlier hits. Some of the results follow. Entries with a potency or affinity are not part of this list.

The results in this text go back to PubChem BioAssay AID449764 (Southern Research Specialized Biocontainment Screening …, 2010).

The assay can be described thus: Mycobacterium tuberculosis H37Rv growth inhibition, no glycerol, confirmatory dose response (AID 449764).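 Note: growth read after 7 days of incubation.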 The note with it: series mostly up to 100 µM.
For the molecule `COc1cc(/C=C2\C(=O)NN(c3ccc(C)cc3)C2=O)cc([N+](=O)[O-])c1O`, the molecule was classed as inactive.
As to `O=C1CCC(=O)N1CNc1ccc(Oc2ccccc2)cc1`, the call was inactive.
Under `O=C(OCc1ccccc1)c1cccc(-c2nnn(Cc3ccccc3)n2)c1` stands “inactive”; under `O=C(CSc1n[nH]c(-c2ccccc2)n1)Nc1ccc(Br)cn1`, “inactive”.
Regarding `CN1CCN2c3ccccc3Cc3ccccc3C2C1` (centres undefined), the call was inactive.
For `CC(C)(C)c1nc2sc3c(c2c(=O)o1)CCCC3`, the outcome was inactive.
As to `O=c1c2c3c(sc2nc(N2CCNCC2)n1-c1cccc(Cl)c1)CCCCC3`, the call was inactive.
For `CCCCOC(=O)c1c(C)oc2ccc(NS(=O)(=O)c3ccc4c5c(cccc35)C(=O)N4)cc12`, the molecule was called inactive.
On to `COC(OC)c1ccnc(-c2ccc(OC(=O)c3cccs3)cc2)n1`, for which the molecule was classed as inactive.
As to `CCOc1ccc(OCc2ccc(C(=O)N/N=C(\C)c3ccccn3)cc2)cc1`, the molecule was called inactive.
The same measure for `C/C(=N\NC(=O)CC(C)C)c1c(C(F)(F)F)[nH]n(-c2nc3ccccc3s2)c1=O`: “inactive”.
For `Oc1cccc(-c2nc3ccccc3s2)c1`, the molecule was called inactive.
In the case of `Cc1ccc(NC(=O)CNCc2cccs2)cc1Br`, the molecule was called inactive.
For the molecule `COC(=O)c1ccc(N/C(C)=C/C(=O)c2ccc(C)o2)cc1`, the molecule was called inactive.
Turning to `O=C(c1cccc([N+](=O)[O-])c1)N1CCN(c2ccc(N3CCOCC3)nn2)CC1`, the molecule was called inactive.
The same measure for `S=c1[nH]c2ccc3ccccc3c2[nH]1`: “inactive”.
In the case of `Oc1ccccc1C=NC1=NN(c2cccc(C(F)(F)F)c2)CC1`, the outcome was inactive.
On to `CCCCCCc1ccc(N2C[C@H](C)[C@@H](CC(=O)NCc3ccccc3)C2=O)cc1`, for which the molecule was called inactive.
The same measure for `O=Cc1ccc(-c2ccc(Cl)cc2Cl)[nH]1`: “inactive”; for `O=C(Nc1ccc(-c2noc(CCc3ccccc3)n2)cc1)c1cccnc1`: “inactive”.
The same measure for `CNC(=O)c1csc(-c2ccc(Cl)cc2)n1`: “inactive”; for `CN1C(=O)c2cccc3c(Br)ccc(c23)C1=O`: “inactive”; for `O=C(C1CC(=O)N(c2ccc3c(c2)OCCO3)C1)N1CCN(c2cccc(C(F)(F)F)c2)CC1` (centres undefined): “inactive”.
On to `CO/N=C\CC(=O)Nc1ccc(Oc2ccccc2)cc1`, for which the outcome was inactive.
The same measure for `COc1ccc(-c2cc(C(=O)N(C)CC(=O)Nc3cccc(F)c3)c3ccccc3n2)cc1`: “inactive”; for `CCc1ccc(NC(=O)c2ccc(C3SCC(=O)N3CCc3ccccc3)cc2)cc1` (centres undefined): “inactive”; for `COc1cc(/C=N/N2CCOCC2)ccc1OCc1ccc(Cl)cc1`: “inactive”.
The same measure for `CC(C)OC(=O)c1ccc(N)cc1`: “inactive”; for `CC(=O)Oc1ccc2occ(C(=O)c3cccs3)c2c1`: “inactive”.
The same measure for `CCCC1CCC(C(=O)Nn2c(C)nc3ccccc3c2=O)CC1` (centres undefined): “inactive”; for `CCOC(=O)c1cc(CC)sc1NC(=O)c1cc(OCC)c(OCC)c(OCC)c1`: “inactive”; for `Nc1nc2ccccc2n1/N=C/c1ccc(Br)cc1`: “inactive”.
As for `CCOc1cc(C2NN=C(c3ccc(C)cc3)S2)ccc1O` (centres undefined), the call was inactive.
Take `CC(=O)c1ccc(NC(=O)COC(=O)c2c3c(nc4ccccc24)/C(=C\c2cccs2)CCC3)cc1`: the call was inactive.
Under `CC(/C=C/C=C/c1ccccc1)=N\NC(=O)c1cccnc1` stands “inactive”; under `CCNc1nc(NCC)n2c(SC(C(=O)Nc3cc(C)ccc3C)c3ccccc3)nnc2n1` (centres undefined), “inactive”.
Under `Cc1ccc(-c2cn3cccnc3n2)cc1NC(=O)c1ccc(Br)o1` stands “inactive”; under `Clc1nc2c(-c3ccccc3)nnn2c2ccccc12`, “inactive”; under `CCCCc1ccc(NC(=O)CSC2=NN3CCCC(=O)N=C3S2)cc1`, “inactive”.
The same measure for `COc1ccccc1/C=C/C1=NC(=C\C=C/c2ccccc2)/C(=O)O1`: “inactive”.
On to `Cc1ccc(-c2nnc(C)c(N3CCCC3)n2)cc1`, for which the molecule was called inactive.
The same measure for `CC(OC(=O)CCN=C1NS(=O)(=O)c2ccccc21)C(=O)Nc1ccc(F)c(F)c1F` (centres undefined): “inactive”.
With `COc1cc(NC(=O)c2ccc(C(C)(C)C)cc2)c(OC)cc1NC(=O)CN1CCCCC1`, the molecule was classed as inactive.
The same measure for `Cc1sc2nc(CN(C(=O)NC3CCCCC3)C3CCCC3)[nH]c(=O)c2c1C`: “inactive”.
With `Cc1cc(Nc2ccccc2)c2c([N+](=O)[O-])ccc(C)c2n1`, the result was inactive.
Take `O=Cc1ccc2noc(-c3ccc(Cl)cc3)c2c1`: the outcome was inactive.
`Cc1nn(-c2ccccn2)c2c1-c1nc(N3CCOCC3)ncc1CC2`: the call was inactive.
The same measure for `CC(C)N1C(=O)NC(=O)C2(Cc3cc([N+](=O)[O-])ccc3N(C)C2c2ccccc2)C1=O` (centres undefined): “inactive”.
Under `CN(C)c1nc(NCc2ccccc2)nc(N/N=C/c2ccc3c(c2)OCO3)n1` stands “inactive”; under `CCCCn1c(N)c(N(CC(C)C)C(=O)c2oc3c(Cl)cccc3c2C)c(=O)[nH]c1=O`, “inactive”; under `OCCN(/C=N/c1nc(-c2ccc(Br)cc2)cs1)CCO`, “inactive”.
In the case of `CC(C)(C)n1c(O)c(C=Nc2ccc3c(c2)CCC3)c(=O)[nH]c1=O`, the molecule was classed as inactive.
Under `CCOC(=O)c1c(/N=C/N(C)C)sc(/C=N/Nc2ccccc2)c1-c1ccccc1Cl` stands “inactive”; under `COCCn1c(-c2ccc(OC(F)(F)C(F)C(F)(F)F)cc2)nc2c1c(=O)[nH]c(=O)n2CC(C)C` (centres undefined), “inactive”; under `N#CCCn1cc(/C=C2\NC(=S)N(c3ccccc3)C2=O)c(-c2ccc(-c3ccccc3)cc2)n1`, “inactive”.
Under `COc1ccccc1N1C(=O)NC(=O)/C(=C/c2ccc([N+](=O)[O-])s2)C1=O` stands “inactive”; under `CN1/C(=N\O)c2cccc3cccc1c23`, “inactive”.
For the molecule `Cc1cc(OCc2nc3ccccc3s2)ccc1N`, the call was inactive.
With `Cc1cc(O)c(/C=N/Nc2cccc(Cl)c2)c(=O)o1`, the outcome was inactive.
Under `COc1ccc(-c2c(-c3cc(OC)cc(OC)c3)n(C)c3ccc(-c4ccn[nH]4)cc23)cc1` stands “inactive”.
The same measure for `Nc1ccc(N=Nc2ccccc2)c(N)n1`: “inactive”; for `CC(=O)/C(=C\Nc1ccc(OCc2ccccc2)cc1)c1ccccc1`: “inactive”.
As for `CCC(C)OC(=O)C(C)Oc1ccc(-c2ccccc2)cc1` (centres undefined), the result was inactive.
As for `CC(=O)c1cccc(Nc2nc(-c3cccnc3)cs2)c1`, the outcome was inactive.
Under `O=c1[nH][nH]c(-c2ccccc2O)c1C(C[N+](=O)[O-])c1cccc(Cl)c1` (centres undefined) stands “inactive”; under `COc1cc2[nH]c(Cl)c([N+](=O)[O-])c2cc1OC`, “inactive”.
Take `C#CCOC(=O)/C(=C/c1ccc(F)cc1)NC(C)=O`: the result was inactive.
The same measure for `CN1[C@@H]2CC[C@H]1CC(OC(=O)[C@H](CO)c1ccccc1)C2` (some centres undefined): “inactive”.
Under `CCOc1cc(/C=N\NC(=O)Cn2nc([N+](=O)[O-])cc2C)ccc1OCc1cccc2ccccc12` stands “inactive”; under `N#CC1=C(N)NC(SCC(=O)c2ccccc2)=C(C#N)C12CCCC2`, “inactive”; under `CCOc1ccc2nc(/N=C/c3nc(-c4ccccc4)oc3O)sc2c1`, “inactive”.
The same measure for `COc1ccccc1/C=N/NC(=O)NC12CC3CC(CC(C3)C1)C2`: “inactive”; for `Nc1ccc(OCc2ccco2)cc1`: “inactive”; for `Nc1cnc(-c2ccccc2)nc1Cl`: “inactive”.
For `Cc1ccc(-c2ccc(/C=N/c3ncn[nH]3)o2)cc1Cl`, the molecule was classed as inactive.
As to `COc1ccc(-c2nc(C#N)c(N3CCc4ccccc4C3)o2)cc1OC`, the outcome was inactive.
In the case of `COc1ccc(NC(=O)C(=O)NCC(c2ccco2)N2CCc3ccccc3C2)cc1` (centres undefined), the molecule was called inactive.
`C=CCOc1ccc(/C=N/O)cc1Cl`: the molecule was called inactive.
Under `Cc1ccccc1C1C(C#N)=C2N=C(N)c3c(sc4c3CCCCC4)N2C2=C1C(=O)CC(C)(C)C2` (centres undefined) stands “inactive”; under `C[C@]12CCC(=O)C[C@@H]1CC[C@@H]1[C@@H]2CC[C@]2(C)C=CC[C@@H]12`, “inactive”.
Under `Cn1c(=S)c2[nH]c(SCCN3CCCC3)nc2n(C)c1=O` stands “inactive”.
Under `CCCN(CC1CC1)C(=O)COC(=O)c1ccc2c(c1)C(=O)N(c1ccc(OCC)cc1)C2=O` stands “inactive”.
Turning to `CCOC(=O)c1ccc(N=C(CC)c2c(O)n(C)c(=O)n(C)c2=O)cc1`, the molecule was classed as inactive.
The same measure for `CN(C(=O)COC(=O)/C=C/c1ccc(Cl)c(Cl)c1)c1c(N)n(Cc2ccccc2)c(=O)[nH]c1=O`: “inactive”.
Under `C=CCOc1ccc(/C=C/C(=O)OCC(=O)NCC2CCCO2)cc1` (centres undefined) stands “inactive”; under `CC(C)c1ccc(-c2nn(-c3ccccc3)cc2C(=O)NCC2CCCO2)cc1` (centres undefined), “inactive”.
The same measure for `O=S(=O)(c1ccc(Cl)cc1)N1CCC(n2cnc3cc(C(F)(F)F)ccc32)CC1`: “inactive”.
For `O=C1NC(=Nc2ccccc2)S/C1=C\C=C\c1ccco1`, the outcome was inactive.
For `CCCC(O)(CCC)C(=O)NNc1ccc(C)cc1`, the call was inactive.
Under `CC(=O)N1C(Nc2ccc(Cl)cc2)CCN1c1ccccc1` (centres undefined) stands “inactive”.
The same measure for `CCOc1ccc(N=CNc2ccc(OCC)cc2)cc1`: “inactive”; for `Cc1ccc(C(=O)Nc2ccc3c4c(cccc24)CC3)cc1[N+](=O)[O-]`: “inactive”; for `CCn1c(SCC(=O)Nc2nc3ccc(C)cc3s2)nc2c(c1=O)SC(C)C2` (centres undefined): “inactive”.
Under `Cc1cc(NC(=O)CCN2C(=O)C3C4C=CC(C4)C3C2=O)ccc1Br` (centres undefined) stands “inactive”.
`Cc1ccc(-c2ccc(=O)n(CC(=O)N3CCN(c4cc(Cl)ccc4C)CC3)n2)cc1`: the molecule was called inactive.
The same measure for `CCOC(=O)c1ccc(N=Cc2c(O)c3ccccc3oc2=O)cc1`: “inactive”; for `O=C(CCC1CCCC1)c1c(O)c2ccccc2oc1=O`: “inactive”.
Under `CCCCCCCCCCC[C@@H](C[C@@H]1OC(=O)[C@H]1CCCCCC)OC(=O)[C@H](CC(C)C)NC=O` stands “inactive”.
For `COc1cccc(/C=C/c2nc(C#N)c(NCC(C)C)o2)c1`, the outcome was inactive.
The same measure for `O=C(O)Cc1c[nH]c2ccc(O)cc12`: “inactive”; for `O=C1C(c2ccccc2)=[N+]([O-])c2ccccc21`: “inactive”; for `O=C1C(=O)c2ccccc2C(O)=C1C1CCC(c2ccc(Cl)cc2)CC1` (centres undefined): “inactive”.
The same measure for `COc1ccc(N=C/C=C2/C=C(c3ccccc3)OC(C)(C)O2)cc1`: “inactive”; for `CCCCOC(=O)c1ccc(O)cc1`: “inactive”; for `CCOc1ccc(/C=C/C2=Cc3c(sc(NC(=O)CSc4n[nH]c(N)n4)c3C#N)C(C)(C)C2)cc1`: “inactive”.
`Cc1ccc(C(=O)COC(=O)C2CC(=O)N(c3nc(-c4ccccc4)cs3)C2)cc1C` (centres undefined): the result was inactive.
The same measure for `Cc1cc(C)n2[nH]c(=O)c(N=Nc3cccc(C(F)(F)F)c3)c2n1`: “inactive”; for `O=c1ccn(-c2ccccc2)[nH]1`: “inactive”.
The same measure for `Cc1[nH]n(-c2ccccc2)c(=S)c1C=NCCCN=Cc1c(C)[nH]n(-c2ccccc2)c1=S`: “inactive”.
